Test results published in ChEMBL document CHEMBL2218924, “A broad activity screen in support of a chemogenomic map for kinase signalling research and drug discovery” (Biochem J, 2013).

Key:
[1] = molecular target: T1, Serine/threonine-protein kinase BRSK1 (Homo sapiens) (UniProt Q8TDC3); conditions: at 1 µM
T1 sequence (whole entry): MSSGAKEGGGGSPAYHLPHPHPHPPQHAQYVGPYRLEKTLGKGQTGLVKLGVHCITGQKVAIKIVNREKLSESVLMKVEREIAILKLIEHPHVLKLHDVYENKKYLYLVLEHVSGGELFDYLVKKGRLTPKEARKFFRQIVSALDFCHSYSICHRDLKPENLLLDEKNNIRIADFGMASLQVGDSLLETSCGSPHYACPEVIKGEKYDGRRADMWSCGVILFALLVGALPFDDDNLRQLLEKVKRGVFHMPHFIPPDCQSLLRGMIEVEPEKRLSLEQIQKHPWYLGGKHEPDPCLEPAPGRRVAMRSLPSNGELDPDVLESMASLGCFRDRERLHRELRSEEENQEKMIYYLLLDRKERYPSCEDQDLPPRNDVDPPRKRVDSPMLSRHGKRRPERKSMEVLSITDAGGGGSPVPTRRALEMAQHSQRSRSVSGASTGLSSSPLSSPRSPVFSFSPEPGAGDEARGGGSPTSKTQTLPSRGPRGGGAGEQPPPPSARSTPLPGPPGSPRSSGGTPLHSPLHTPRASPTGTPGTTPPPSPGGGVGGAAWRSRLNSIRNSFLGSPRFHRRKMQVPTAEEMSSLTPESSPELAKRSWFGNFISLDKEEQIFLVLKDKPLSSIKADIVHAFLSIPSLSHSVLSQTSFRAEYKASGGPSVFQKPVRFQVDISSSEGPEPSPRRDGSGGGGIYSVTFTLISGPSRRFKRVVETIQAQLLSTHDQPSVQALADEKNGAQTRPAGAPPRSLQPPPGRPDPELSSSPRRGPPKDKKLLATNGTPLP

[2] = molecular target: T1, Serine/threonine-protein kinase BRSK1 (Homo sapiens); conditions: at 10 µM
[3] = molecular target: T2, Serine/threonine-protein kinase BRSK2 (Homo sapiens) (UniProt Q8IWQ3); conditions: at 1 µM
T2 sequence (whole entry): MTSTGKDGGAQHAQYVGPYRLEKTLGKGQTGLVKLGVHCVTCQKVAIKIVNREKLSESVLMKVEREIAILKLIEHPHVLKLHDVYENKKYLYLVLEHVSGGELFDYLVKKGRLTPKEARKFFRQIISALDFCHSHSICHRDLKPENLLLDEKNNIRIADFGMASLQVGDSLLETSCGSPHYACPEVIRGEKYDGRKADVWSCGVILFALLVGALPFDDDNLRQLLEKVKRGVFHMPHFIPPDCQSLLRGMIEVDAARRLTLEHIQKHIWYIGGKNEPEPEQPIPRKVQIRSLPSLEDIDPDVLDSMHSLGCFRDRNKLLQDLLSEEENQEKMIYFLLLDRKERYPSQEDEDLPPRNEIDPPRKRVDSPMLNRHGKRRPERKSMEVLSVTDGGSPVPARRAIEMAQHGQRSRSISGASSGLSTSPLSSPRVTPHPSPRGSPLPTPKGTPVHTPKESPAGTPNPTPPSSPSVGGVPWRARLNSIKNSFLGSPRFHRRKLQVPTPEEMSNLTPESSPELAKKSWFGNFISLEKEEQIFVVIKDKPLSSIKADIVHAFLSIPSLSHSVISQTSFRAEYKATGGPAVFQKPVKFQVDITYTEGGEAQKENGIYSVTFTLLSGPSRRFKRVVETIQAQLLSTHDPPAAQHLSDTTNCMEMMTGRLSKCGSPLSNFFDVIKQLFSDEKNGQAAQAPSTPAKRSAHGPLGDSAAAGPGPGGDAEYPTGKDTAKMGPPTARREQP

[4] = molecular target: T2, Serine/threonine-protein kinase BRSK2 (Homo sapiens); conditions: at 10 µM
[5] = molecular target: T3, Cyclin-dependent kinase 2/cyclin A (Homo sapiens) (UniProt P24941+P20248+P78396); conditions: at 10 µM
[6] = molecular target: T4, CDK3/cyclin E (Homo sapiens) (UniProt P24864+O96020+Q00526); conditions: at 1 µM
T4 sequence (O96020 whole entry, looked up): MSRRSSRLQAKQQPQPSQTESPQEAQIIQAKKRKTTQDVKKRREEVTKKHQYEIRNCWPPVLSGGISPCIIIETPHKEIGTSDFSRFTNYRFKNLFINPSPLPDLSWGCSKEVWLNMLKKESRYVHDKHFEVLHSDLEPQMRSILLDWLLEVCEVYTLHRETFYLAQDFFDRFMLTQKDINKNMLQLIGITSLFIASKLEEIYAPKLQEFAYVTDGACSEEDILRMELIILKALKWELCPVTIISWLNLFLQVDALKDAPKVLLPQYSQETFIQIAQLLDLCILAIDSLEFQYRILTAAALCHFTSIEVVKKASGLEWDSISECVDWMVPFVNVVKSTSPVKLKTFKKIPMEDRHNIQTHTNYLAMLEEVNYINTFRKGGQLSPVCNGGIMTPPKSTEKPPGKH
T4 sequence (P24864 whole entry, looked up): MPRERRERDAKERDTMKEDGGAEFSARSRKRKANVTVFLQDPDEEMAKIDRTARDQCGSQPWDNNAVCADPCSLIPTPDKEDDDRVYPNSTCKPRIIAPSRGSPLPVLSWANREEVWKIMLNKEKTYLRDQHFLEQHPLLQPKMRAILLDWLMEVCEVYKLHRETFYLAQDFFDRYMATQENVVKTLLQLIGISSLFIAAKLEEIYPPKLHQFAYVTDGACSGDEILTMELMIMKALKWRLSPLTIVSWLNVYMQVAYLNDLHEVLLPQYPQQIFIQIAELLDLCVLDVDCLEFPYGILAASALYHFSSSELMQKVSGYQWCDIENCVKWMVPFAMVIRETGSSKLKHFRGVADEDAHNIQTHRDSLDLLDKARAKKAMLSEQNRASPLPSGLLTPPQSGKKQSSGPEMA
T4 sequence (Q00526 whole entry, looked up): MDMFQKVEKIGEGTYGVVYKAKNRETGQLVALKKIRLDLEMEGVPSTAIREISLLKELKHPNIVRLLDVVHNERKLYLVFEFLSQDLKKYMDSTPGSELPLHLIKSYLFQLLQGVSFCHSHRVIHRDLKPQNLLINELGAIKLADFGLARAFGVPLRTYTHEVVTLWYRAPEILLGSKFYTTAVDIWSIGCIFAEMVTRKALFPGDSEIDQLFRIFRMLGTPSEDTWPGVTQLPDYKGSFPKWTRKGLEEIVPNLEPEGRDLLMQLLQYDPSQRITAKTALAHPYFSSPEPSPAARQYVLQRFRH

[7] = molecular target: T4, CDK3/cyclin E (Homo sapiens); conditions: at 10 µM
[8] = molecular target: T5, Cyclin-dependent kinase 5/CDK5 activator 1 (Homo sapiens) (UniProt Q00535+Q15078); conditions: at 10 µM
T5 sequence (Q00535 whole entry): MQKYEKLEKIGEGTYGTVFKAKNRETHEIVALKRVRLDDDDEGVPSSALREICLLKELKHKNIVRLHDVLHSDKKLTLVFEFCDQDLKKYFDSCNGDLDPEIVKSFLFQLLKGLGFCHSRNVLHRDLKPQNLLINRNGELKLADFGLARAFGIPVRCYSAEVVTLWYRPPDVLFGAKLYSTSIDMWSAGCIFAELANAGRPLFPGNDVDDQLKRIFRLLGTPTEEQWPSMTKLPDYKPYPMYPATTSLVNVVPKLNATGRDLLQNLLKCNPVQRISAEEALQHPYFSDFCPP
T5 sequence (Q15078 99-307 partner limits assumed): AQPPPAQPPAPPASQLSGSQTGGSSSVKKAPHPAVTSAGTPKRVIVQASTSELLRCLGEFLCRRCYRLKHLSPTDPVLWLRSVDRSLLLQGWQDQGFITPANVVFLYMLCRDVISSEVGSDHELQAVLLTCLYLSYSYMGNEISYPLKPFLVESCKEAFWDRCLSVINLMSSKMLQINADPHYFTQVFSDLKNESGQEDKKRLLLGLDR

[9] = molecular target: T6, CDK6/cyclin D3 (Homo sapiens) (UniProt P30281+Q00534); conditions: at 1 µM
[10] = molecular target: T6, CDK6/cyclin D3 (Homo sapiens); conditions: at 10 µM
[11] = molecular target: T7, Cyclin-dependent kinase 7/ cyclin H (Homo sapiens) (UniProt P51946+P50613); conditions: at 1 µM
[12] = molecular target: T7, Cyclin-dependent kinase 7/ cyclin H (Homo sapiens); conditions: at 10 µM
[13] = molecular target: T8, Cyclin-dependent kinase 1/cyclin B1 (Homo sapiens) (UniProt P06493+P14635); conditions: at 1 µM
T8 sequence (P06493 whole entry, looked up): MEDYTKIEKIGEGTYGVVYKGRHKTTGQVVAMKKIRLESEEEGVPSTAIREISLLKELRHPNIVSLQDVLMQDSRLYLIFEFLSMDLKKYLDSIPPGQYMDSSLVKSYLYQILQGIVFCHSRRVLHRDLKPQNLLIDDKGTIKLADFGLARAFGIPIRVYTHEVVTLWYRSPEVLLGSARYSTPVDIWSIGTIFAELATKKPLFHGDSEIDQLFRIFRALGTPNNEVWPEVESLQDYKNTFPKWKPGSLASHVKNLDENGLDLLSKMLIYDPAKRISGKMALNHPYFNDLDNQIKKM
T8 sequence (P14635 whole entry, looked up): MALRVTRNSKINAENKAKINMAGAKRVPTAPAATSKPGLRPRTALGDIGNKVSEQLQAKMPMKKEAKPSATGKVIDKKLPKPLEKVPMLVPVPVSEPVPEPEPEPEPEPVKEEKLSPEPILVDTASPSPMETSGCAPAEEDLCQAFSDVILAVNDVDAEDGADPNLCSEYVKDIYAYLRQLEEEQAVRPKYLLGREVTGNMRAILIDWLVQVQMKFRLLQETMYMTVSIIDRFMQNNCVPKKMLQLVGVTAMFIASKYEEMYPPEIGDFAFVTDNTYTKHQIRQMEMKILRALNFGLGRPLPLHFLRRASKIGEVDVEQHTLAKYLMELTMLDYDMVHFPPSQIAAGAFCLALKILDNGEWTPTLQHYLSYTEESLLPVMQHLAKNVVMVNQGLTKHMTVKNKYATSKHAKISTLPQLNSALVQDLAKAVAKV

[14] = molecular target: T8, Cyclin-dependent kinase 1/cyclin B1 (Homo sapiens); conditions: at 10 µM
[15] = molecular target: T3, Cyclin-dependent kinase 2/cyclin A (Homo sapiens); conditions: at 1 µM
[16] = molecular target: T9, Cyclin-dependent kinase 2/cyclin E (Homo sapiens) (UniProt P24864+P24941+O96020); conditions: at 1 µM
[17] = molecular target: T9, Cyclin-dependent kinase 2/cyclin E (Homo sapiens); conditions: at 10 µM
[18] = molecular target: T5, Cyclin-dependent kinase 5/CDK5 activator 1 (Homo sapiens); conditions: at 1 µM
[19] = molecular target: T5, Cyclin-dependent kinase 5/CDK5 activator 1 (Homo sapiens); conditions: at 10 µM; remark: listed apart in the source
[20] = molecular target: T5, Cyclin-dependent kinase 5/CDK5 activator 1 (Homo sapiens); conditions: at 1 µM; remark: listed apart in the source

Row | Compound | residual activity [1] [%] | residual activity [2] [%] | residual activity [3] [%] | residual activity [4] [%] | residual activity [5] [%] | residual activity [6] [%] | residual activity [7] [%] | residual activity [8] [%] | residual activity [9] [%] | residual activity [10] [%] | residual activity [11] [%] | residual activity [12] [%] | residual activity [13] [%] | residual activity [14] [%] | residual activity [15] [%] | residual activity [16] [%] | residual activity [17] [%] | residual activity [18] [%] | residual activity [19] [%] | residual activity [20] [%]
1 | COc1ccc(Cl)cc1NC(=O)Nc1cc(C)nc2ccccc12 | 60 | 64 | 77 | 100 | 88 | 93 | 91 | 77 | 95 | 83 | 80 | 90 | – | – | – | – | – | – | – | –
2 | O=C(c1cc2cc(O)ccc2[nH]1)c1cc2cc(O)ccc2[nH]1 | 5 | 7 | 37 | 6 | 9 | 51 | 8 | 6 | 38 | 7 | 76 | 41 | 60 | 15 | 78 | 50 | 13 | 23 | 4 | 37
3 | O=C(c1ccccc1)c1ccc(N2CCOCC2)cc1O | 83 | 119 | 112 | 113 | 72 | 96 | 97 | 96 | – | 89 | 87 | – | – | 94 | 119 | – | – | – | 88 | 91
4 | Nc1ncnc2c1cnn2-c1ccccc1 | 23 | 23 | 97 | 54 | 94 | 95 | 86 | 79 | 95 | 85 | 86 | 88 | – | – | 125 | 98 | – | – | – | 92
5 | Nc1n[nH]c2nc3ccccc3nc12 | 80 | 48 | – | – | 44 | 83 | 28 | 41 | 92 | 69 | 89 | 76 | 96 | 59 | 86 | 83 | 46 | 80 | 35 | 92
6 | O=C(CCCc1ccc(-c2ccccc2F)cc1)Nc1ccc(O)cc1 | 102 | 83 | 107 | 105 | 98 | 102 | 94 | 99 | 103 | 98 | 98 | 105 | – | – | 96 | 101 | 92 | 104 | 99 | 111
7 | CC(C)c1nn(-c2c(Cl)cccc2Cl)c2nc(Cc3ccc(OCCO)cc3)[nH]c(=O)c12 | 70 | 78 | – | 93 | 0 | -1 | -1 | -1 | 43 | 9 | 15 | 1 | 3 | 0 | 0 | -1 | -3 | 0 | -1 | -1
8 | O=C1C(Cl)=C(N2C(=O)CCC2=O)C(=O)c2ccccc21 | 82 | 79 | 118 | 92 | 89 | 97 | 85 | 85 | 98 | 86 | – | 89 | – | – | 86 | 95 | 98 | 95 | 86 | 119
9 | Cc1cc(C)c(/C=C2\C(=O)Nc3ccccc32)[nH]1 | 75 | 57 | 100 | 48 | – | – | 69 | – | – | 60 | 64 | 32 | – | – | – | – | – | – | – | –
10 | N#C/C(=C1/Nc2ccccc2S1)c1ccnc(NCCc2cccnc2)n1 | 80 | 45 | 96 | 29 | 33 | 84 | 44 | 49 | 100 | 63 | 80 | 54 | – | – | 81 | – | – | 74 | 54 | 88
11 | O=C1NC(=O)C(c2cn(CCCO)c3ncccc23)=C1c1cnccn1 | 94 | 84 | – | 74 | 59 | 93 | 70 | 61 | – | – | 71 | 54 | 72 | 63 | 84 | 87 | 64 | 73 | 51 | 90
13 | O=C(O)/C=C/c1cc(Br)c(Br)c(Br)c1Br | 103 | 49 | 91 | 45 | 67 | 103 | 87 | 76 | 100 | 95 | 104 | 89 | 109 | 56 | – | 100 | 91 | 94 | 84 | –
14 | CCCC(=O)Oc1ccc2[nH]c(C(=O)c3cc4ccccc4[nH]3)cc2c1 | 90 | 91 | 96 | – | 99 | 95 | 74 | 87 | 79 | 74 | 83 | 97 | – | – | 133 | 105 | 95 | – | 95 | 74
15 | CC(C)(C)n1nc(Cc2cccc3ccccc23)c2c(N)ncnc21 | 90 | 91 | 111 | 98 | 57 | 86 | 63 | 86 | 87 | 97 | 86 | 90 | 106 | 92 | 130 | 107 | 69 | 110 | 82 | 87
16 | Oc1cccc(-c2nc(N3CCOCC3)c3oc4ncccc4c3n2)c1 | 95 | 84 | 96 | 100 | 93 | 118 | 97 | 91 | 91 | 67 | 86 | 96 | – | – | 129 | – | – | – | – | 92
17 | Nc1ncnc2[nH]nc(Nc3ccc(F)cc3)c12 | 74 | 18 | 65 | 12 | 49 | – | 39 | – | 107 | 78 | 98 | – | – | 21 | – | 91 | 59 | 98 | – | 110
18 | O=c1cc(N2CCNCC2)oc2c(-c3ccccc3)cccc12 | 70 | 74 | 98 | 95 | 87 | 102 | 84 | 82 | 93 | 94 | 94 | 81 | 104 | 102 | 125 | – | 103 | 100 | 71 | 100
19 | COc1cc2nccc(Oc3ccc(NC(=S)NC(=O)c4ccccc4C)cc3)c2cc1OC | 100 | 56 | 89 | 89 | – | 89 | 74 | 86 | 78 | 77 | 75 | 87 | – | – | – | – | – | 85 | 86 | 97
20 | CCN(CC)CCNC(=O)c1c(C)[nH]c(/C=C2\C(=O)Nc3ccc(Cl)cc32)c1C | 6 | 9 | 29 | 10 | 69 | – | – | 28 | 70 | 13 | 15 | 2 | – | 57 | 134 | 98 | 65 | 77 | 22 | 72
21 | O=C1Nc2ccc(Cl)cc2/C1=C/c1cc(Cl)c(O)c(Cl)c1 | 40 | 29 | 86 | 47 | 79 | 90 | 73 | 80 | 89 | 86 | 84 | 87 | 95 | 97 | 118 | 95 | 97 | 97 | 77 | 97
22 | O=c1c(-c2ccc(F)cc2)c(-c2ccncc2)[nH]n1-c1ccc(Cl)cc1 | 100 | 59 | – | 76 | – | – | – | – | – | – | – | – | – | – | 99 | – | 102 | – | – | –
23 | NC(=O)Nc1sc(-c2ccc(F)cc2)cc1C(N)=O | 55 | 15 | 83 | 18 | 21 | 73 | 43 | 33 | 78 | 33 | 87 | 61 | 100 | 57 | 59 | 79 | 26 | 70 | 33 | 81
24 | O=C(NC(NC(=S)Nc1ccc(F)c([N+](=O)[O-])c1)C(Cl)(Cl)Cl)C(c1ccccc1)c1ccccc1 (centres undefined) | 91 | 63 | 93 | 73 | 96 | 100 | 93 | 83 | 97 | 94 | – | – | – | – | – | 90 | 77 | 98 | – | –
25 | Nc1nc(Nc2ccc(S(N)(=O)=O)cc2)nn1C(=O)c1c(F)cccc1F | 55 | 12 | 40 | 15 | 1 | 3 | 0 | 0 | 57 | 12 | 57 | 10 | 1 | 0 | -1 | 2 | -1 | 0 | 0 | -1
